Tests used:
Format in all cases: functional
[1] = target: Solute carrier family 2, facilitated glucose transporter member 1 (Homo sapiens) (UniProt P11166); assay: ST_JUDE_LEISH: Cytotoxicity at 2uM final concentration against transgenic Leishmania Mexicana promastigotes LmGLUT1 that are glucose transport deficient and complemented with the human glucose transporter GLUT1. Activity is measured by DNA content using SYBR green in vitro
[2] = target: Hexose transporter 1 (Plasmodium falciparum) (UniProt O97467); assay: ST_JUDE_LEISH: Cytotoxicity at 2uM final concentration against transgenic Leishmania Mexicana promastigotes LmPfHT that are glucose transport deficient and complemented with the Plasmodium falciparum hexose transporter. Activity is measured by DNA content using SYBR green in vitro
[3] = target: Glucose transporter (Leishmania mexicana) (UniProt O61059); assay: ST_JUDE_LEISH: Cytotoxicity at 2uM final concentration against transgenic Leishmania Mexicana promastigotes LmGT2 that are glucose transport deficient and complemented with the L. Mexicana glucose transporter 2. Activity is measured by DNA content using SYBR green in vitro

Chain of Solute carrier family 2, facilitated glucose transporter member 1 (Homo sapiens) (P11166 whole entry): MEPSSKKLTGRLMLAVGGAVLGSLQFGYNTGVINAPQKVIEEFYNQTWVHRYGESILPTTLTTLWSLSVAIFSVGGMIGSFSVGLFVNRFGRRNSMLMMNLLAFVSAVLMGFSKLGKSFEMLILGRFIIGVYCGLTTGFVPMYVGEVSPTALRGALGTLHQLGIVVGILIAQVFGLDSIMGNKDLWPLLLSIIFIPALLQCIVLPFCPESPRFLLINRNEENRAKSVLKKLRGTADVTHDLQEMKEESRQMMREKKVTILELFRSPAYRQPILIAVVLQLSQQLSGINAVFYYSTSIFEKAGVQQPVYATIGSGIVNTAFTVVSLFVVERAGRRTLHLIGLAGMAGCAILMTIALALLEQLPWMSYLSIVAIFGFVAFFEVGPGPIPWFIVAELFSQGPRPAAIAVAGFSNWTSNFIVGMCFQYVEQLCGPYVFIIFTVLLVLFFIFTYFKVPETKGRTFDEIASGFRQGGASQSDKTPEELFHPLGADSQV

| SMILES | inhibition [1] [%] | inhibition [2] [%] | inhibition [3] [%] |
| --- | --- | --- | --- |
| Cc1nnsc1C(=O)Nc1cccc(-c2cccc(-c3nc4cccc(C)c4[nH]3)c2)c1 | -0.36 | -1.04 | -5.1 |
| CC(O)C1CCCCN1C(=O)c1ccc(-c2ccc(-c3nc4ccccc4[nH]3)s2)cc1 (stereo unspecified) | -1.19 | -3.15 | -1.69 |
| N#Cc1c(-c2ccccc2)cn2c1[nH]c(=O)c1ccccc12 | -1.7 | 2.37 | 1.89 |
| Cc1cc(Nc2ccccc2)nc(Nc2ccccc2C)n1 | 5.24 | 4.32 | 0.47 |
| COc1ccc(Nc2cc(C)nc(NCc3ccc4c(c3)OCO4)n2)cc1 | 5.82 | 4.09 | 1.69 |
| CCCCCC(C)(C)NC[C@@H](O)[C@H](Cc1ccccc1)NC(=O)c1cc(NCC)cc(N2CCCC2=O)c1 | -0.4 | 0.68 | -1.82 |
| Cc1cccc2nc(-c3ccc(-c4ccc(C(=O)NCCc5cn(C)cn5)cc4)s3)[nH]c12 | 4.34 | 5.34 | 2.6 |
| CCC[C@@H]([C@@H](CC(C)C)C(=O)N[C@@H](CCCCNC(=O)c1ccccn1)C(=O)Nc1nccs1)N(O)C=O | 4.93 | 6.98 | 1.73 |
| Cc1cc(N[C@@H](Cc2ccccc2)C(=O)Nc2ccccc2)nc(NCCc2cccnc2)n1 | 10.6 | 11 | 9.02 |
| N#Cc1ccc2c(c1)CCN(CCC1CCC(NC(=O)c3cccc(-c4ccc(F)cc4)c3)CC1)CC2 (stereo unspecified) | 5.14 | 2.32 | 5.8 |
| O=C(Nc1cccc(CN2CCCN(Cc3ccc(O)cc3)CC2)c1)c1cc2ccccc2o1 | -0.45 | 2.02 | 1.62 |
| CC(C)(C)c1ccccc1SC1=C(O)CC2(CCNCC2)OC1=O | 0.78 | 0.64 | 1.29 |
| CC(C)Cn1c(Sc2ccc(C#N)c([N+](=O)[O-])c2)nnc1-c1cccc(Cl)c1 | 12.7 | 12.4 | 9.62 |
| COc1cc2c(cc1OC)CN(CCCCc1ccc(NC(=O)c3cc(Cl)cc(Cl)c3)cc1)CC2 | 4.58 | 4.95 | -0.56 |
| O=C(/C=C/c1ccc(Cl)c(Cl)c1)NCCCCCN1CCC(NC(=O)Nc2ccc(Oc3ccccc3)cc2)C1 (stereo unspecified) | 2.36 | 1.54 | 0.16 |
| COCn1ncc2cc(-c3cccc(NC(=O)c4csc(NC(C)=O)n4)c3)ccc21 | 3.31 | 1.44 | 2.05 |

| SMILES | inhibition [1] [%] | inhibition [2] [%] | inhibition [3] [%] |
| --- | --- | --- | --- |
| Cc1nc2ccc3ccc(CNc4ccc(C(=O)CC(CCC(=O)O)C(=O)O)cc4)cc3c2c(=O)[nH]1 (stereo unspecified) | -0.57 | -1.01 | -0.36 |
| O=[N+]([O-])c1cccc(CNCC2CCN(Cc3ccc(C(F)(F)F)cc3)CC2)c1 | 0.44 | 5.74 | 6.41 |
| O=C(Nc1cccc(F)c1)N1CCC(NS(=O)(=O)c2ccc(Br)cc2)CC1 | 4.47 | 4 | 2.63 |
| CCOC(=O)CN1Cc2cc(NCc3ccc4ccc5nc(C)[nH]c(=O)c5c4c3)ccc2C1=O | 0.55 | 1.98 | -0.88 |
| c1cncc(Oc2ccc(Nc3ccnc4cc(-c5cccc(CN6CCOCC6)c5)ccc34)cc2)c1 | -1.93 | -1.33 | -1.76 |
| CCC(C)NS(=O)(=O)c1ccc2nc(Nc3ccc(C)cc3)n(C3CCCCC3)c2c1 (stereo unspecified) | 5.26 | 4.02 | 3.35 |
| COc1cc(CNC2Cc3ccccc3C2)ccc1Oc1ccc2nc[nH]c2c1 | 2.66 | 0.67 | 0.95 |
| COc1cc2nc(N3CCC(CNC(=O)c4ccc(-c5ccccc5)cc4)CC3)nc(N)c2cc1OC | 1.43 | 1.28 | 0.24 |
| CN(c1ccc(C(=O)N[C@@H](CCC(=O)O)C(=O)O)cc1)S(=O)(=O)c1ccc2nc(N)[nH]c(=O)c2c1 | 2.98 | -0.77 | 0.27 |
| CCC(=O)c1cc(C(=O)NCCc2cccc(OC)c2)ccc1OC | 12.4 | 11.3 | 11.3 |
| O=C(/C=C/c1ccc(Cl)c(Cl)c1)NCCCCCCN1CCCN(C(=O)Nc2ccc(F)c(F)c2)CC1 | 0.72 | 0.44 | 2.39 |
| Cc1cc(=NN=Cc2ccccc2F)c2cccc(C)c2[nH]1 | 3.9 | 5.38 | 0.4 |
| COc1cccc(-c2ccc3c(-c4ccc(F)cc4)cnc(N)c3c2)c1 | 5.2 | 4.32 | 2.91 |
| Cc1cccc2nc(-c3cccc(-c4cccc(CNCc5cccc(N)c5)c4)c3)[nH]c12 | 1.24 | 2.66 | 1.47 |
| Cc1cccc2nc(-c3cccc(-c4ccc(NC(=O)Nc5ccc(F)c(F)c5F)cc4)c3)[nH]c12 | 1.49 | 1.47 | 3.22 |
| Cc1noc(C)c1-c1ccc(C(=C2CCCCCC2)c2ccc(O)cc2)cc1 | 3.18 | 3.88 | 4.06 |

From ChEMBL document CHEMBL3433997, “St. Jude Leishmania screening dataset” (2016)
